# From PubChem BioAssay (NCI)
# About 83,000 compounds went through this panel and 20% of them were active in at least one assay; those are over-represented in the sample as a whole.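 Note: values are percent growth. 100 is the growth of untreated cells, values between 100 and 0 indicate rising inhibition; between -100 and 0 indicates cell death.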 A number with no mark means an inactive call. The source made the active and inactive calls. Rule for the calls: active = growth percent below 10; inactive = the rest.
# How the values were obtained:
# Test in all cases: NCI-60 one-dose screen, 48 h (100 = growth as untreated, 0 = no growth, -100 = all killed)
# Details in all cases: 10 µM unless noted
# NCI-H23 lung = tested on: NCI-H23 lung
# NCI-H226 lung = tested on: NCI-H226 lung
# NCI-H322M lung = tested on: NCI-H322M lung
# HOP-62 NSCLC = tested on: HOP-62 NSCLC
# NCI-H460 lung = tested on: NCI-H460 lung
# HOP-92 NSCLC = tested on: HOP-92 NSCLC
# NCI-H522 lung = tested on: NCI-H522 lung
# A549/ATCC NSCLC = tested on: A549/ATCC NSCLC
# 786-0 renal = tested on: 786-0 renal
# COLO 205 colon = tested on: COLO 205 colon
# DU-145 prostate = tested on: DU-145 prostate
# K-562 leukemia = tested on: K-562 leukemia
# MALME-3M melanoma = tested on: MALME-3M melanoma
# MDA-MB-231 breast = tested on: MDA-MB-231 breast
# RXF 393 renal = tested on: RXF 393 renal
# SF-268 CNS = tested on: SF-268 CNS
# SF-539 CNS = tested on: SF-539 CNS
# UACC-257 melanoma = tested on: UACC-257 melanoma
# M14 melanoma = tested on: M14 melanoma
Structure (SMILES),growth (NCI-H23 lung),growth (NCI-H226 lung),growth (NCI-H322M lung) [%],growth (HOP-62 NSCLC),growth (NCI-H460 lung) [%],growth (HOP-92 NSCLC),growth (NCI-H522 lung),growth (A549/ATCC NSCLC) [%],growth (786-0 renal),growth (COLO 205 colon),growth (DU-145 prostate),growth (K-562 leukemia),growth (MALME-3M melanoma),growth (MDA-MB-231 breast),growth (RXF 393 renal),growth (SF-268 CNS),growth (SF-539 CNS),growth (UACC-257 melanoma),growth (M14 melanoma)
COc1cccc(NC(=O)[C@H](C(C)C)n2c(=O)[nH]c3ccccc3c2=O)c1,99.8%,92.4%,117,102%,103,110%,99.1%,97.9,105%,108%,107%,90.4%,104%,107%,109%,111%,102%,96.5%,107%
Oc1[nH]c2ccc(Cl)cc2c1/C=c1/ccc2c(c1)N=C(c1ccc(F)cc1)N=2,74.5%,89.9%,84.1,74.5%,74.2,34.2%,80.7%,71.4,76%,97.6%,86.3%,16.4%,-3.95% (active),63.1%,63.4%,77.2%,92.2%,70.1%,30.4%
CC(=O)c1nn(-c2ccccc2)/c(=N\N=C\c2coc3ccc(F)cc3c2=O)s1,96.8%,86%,104,85.6%,102,90.6%,101%,109,110%,111%,111%,94.5%,102%,88.3%,116%,87.8%,94.4%,116%,93.5%
C=CCn1c(SCC(=O)Nc2ccc(/C(C)=N\O)cc2)nnc1-c1cc(-c2ccc(Cl)cc2)nc2ccccc12,24.1%,50.7%,26.2,49.6%,17.2,50.4%,22.4%,19.4,23%,27.8%,48.5%,13.4%,71.7%,35%,47%,38.2%,15.8%,47.9%,20.4%
Cc1c(O)c(=O)n(-c2ccccc2)n1C,101%,100%,108,100%,118,96.3%,110%,105,101%,111%,116%,106%,112%,99.1%,124%,114%,97.6%,119%,100%
Cc1cc(C)cc(CCCCCCCCCCCCCCCCCC(=O)O)c1,104%,111%,110,107%,113,116%,92%,96.6,99.5%,113%,108%,115%,108%,120%,107%,103%,106%,106%,98%
O=C(C(Br)C(Br)c1ccccc1)C(Br)C(Br)c1ccccc1 (centres undefined),8.99% (active),-36.5% (active),84.2,3.69% (active),64,-60.7% (active),-90.6% (active),29.4,-62.7% (active),-47.8% (active),-26.4% (active),-17.5% (active),-69.5% (active),-16.5% (active),-85.1% (active),-1.83% (active),-42.5% (active),-67.3% (active),1.62% (active)
CC(CN1CCN(CCOCCO)CC1)CN1c2ccccc2Sc2ccc(Cl)cc21 (centres undefined),72.7%,83.5%,88.2,107%,50.2,-3.33% (active),33.3%,75.1,65.5%,-79.9% (active),70.3%,6.64% (active),45.1%,29.9%,56.8%,63.8%,79.2%,-3.9% (active),5.98% (active)
Brc1cccc(-n2ncc3c(Nc4ccc(-c5nnc(-c6ccccc6)o5)cc4)ncnc32)c1,94.5%,90.2%,104,89.6%,109,104%,98.3%,109,104%,107%,111%,110%,110%,93.5%,92.9%,98.6%,95.9%,108%,108%
CCCCCCCCCCCCCC[N+](C)(C)CCCCCCCCCCCCCC,70.3%,72.9%,98.7,86.2%,74.3,8.4% (active),47.3%,55.3,63.4%,66%,97.9%,30.5%,50.1%,78.9%,2.29% (active),70.8%,77.2%,82.5%,75.4%
O=C(Nc1ccc(Cl)c(C(F)(F)F)c1)c1ccc(Nc2ccc(Cl)nn2)cc1,48.4%,84.2%,92.9,86.1%,74,82.8%,62%,44.3,50.9%,81.6%,76.7%,44.2%,106%,59.3%,47.8%,80.7%,68.1%,74.6%,57.4%
Cn1c(=O)c2c3c(oc2c2ccccc21)C(=O)c1ccccc1C3=O,78.3%,73.2%,96.2,81.8%,78.5,101%,50.6%,81.7,107%,74.5%,91%,68.8%,113%,11.5%,101%,95.3%,97.2%,106%,85.6%
O=[N+]([O-])c1cccc([I+]c2ccccc2)c1,49.8%,59%,76.6,-26.8% (active),18.2,93.6%,50.3%,47.7,70.8%,40.1%,58.5%,27.3%,49.4%,83.2%,72.4%,50.1%,65.6%,80.1%,56.6%
CCN(C(=O)Nc1cccc2ccccc12)c1ccccc1,98.3%,98.1%,102,93.6%,115,96.3%,100%,98.7,106%,105%,107%,89.3%,90.6%,105%,120%,104%,93.5%,112%,106%
Cc1ccc(-c2cnc3sc4ccc(Cl)cc4n23)cc1,89.7%,74.6%,93.4,80.3%,104,85.6%,78.1%,112,109%,96.8%,101%,110%,110%,85%,104%,98.5%,94.4%,112%,100%
C=CCn1c(C)nc2cc(Nc3nc(Nc4ccc5nc(C)n(CC=C)c5c4)nc4ccccc34)ccc21,94.2%,99.8%,109,101%,117,79.8%,99.1%,96.3,113%,108%,115%,102%,94.5%,90%,124%,113%,98.6%,102%,109%
